# Source: PubChem BioAssay
# A number with no mark means an inactive call.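 The calls were made as follows: active = GFP response above 150% of the DMSO level; inconclusive = fewer than 70 events counted for a yeast strain; inactive = the rest.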
# Assay: yeast AGP1-GFP fluorescence change, single-dose – cell-based, flow cytometry, S. cerevisiae, cherry picks, confirmation (AID 2273);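 also: median GFP channel fluorescence over the whole cell population gate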
# Settings: S. cerevisiae AGP1-GFP strain, 3 h, at 10 µM
smiles,measurement,value
CCN(CC)c1ccc2cc(-c3nc(-c4ccc(OC)cc4)cs3)c(=O)oc2c1,"GFP response, % of DMSO",108%
